Holding throughout (assay): NCI-60 one-dose screen, 48 h (100 = growth as untreated, 0 = no growth, -100 = all killed)
Common to all, as to settings: 10 µM

For assay [1], the system named is RPMI-8226 leukemia.
The test system of assay [2] is OVCAR-8 ovarian.
For assay [3], the system named is OVCAR-5 ovarian.
Assay [4] has as its system OVCAR-4 ovarian.
In assay [5] the test system is SK-OV-3 ovarian.
Assay [6] deals with IGROV1 ovarian.
Assay [7] has as its system OVCAR-3 ovarian.
The subject of assay [8] is HS 578T breast.
For assay [9], the system named is NCI/ADR-RES ovarian.

This is part of a sample that, as a whole, favours compounds with a hit. Of some 83,000 tested, about 20% had one in any assay.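 Note: values are percent growth. 100 is the growth of untreated cells, values between 100 and 0 indicate rising inhibition; between -100 and 0 indicates cell death.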 Unmarked numbers belong to inactive results. Calls of active or inactive are those of the source. How the source made its calls: active means growth percent below 10; inactive means the rest.

Turning to `O=c1nc(-c2ccccc2)cc(-c2cc3ccccc3nc2Cl)[nH]1`, the growth was -29.4% (active) in [1]; -68.1% (active) in assay [2]; 40.9% in assay [3]; 80.6% in [4]; 84.8% in [5]; 56.8% in assay [6]. The values for the growth in assay [7], in assay [8] and in [9] were 8.83% (active), 69.6% and -70.1% (active), respectively.

On to `Cc1cc2c(c(O)c1Br)-c1ncoc1C(=O)[C@]1(C)CC[C@H](C(C)C)[C@H]21`, for which the growth in assay [1] is 4.28% (active); in assay [2] it was 32.6%; in [3], 73.2%; in assay [4] it was 52.4%; in assay [5] it was 57%; in [6], 52.2%. The growth in assay [7] is 18.2%; in assay [8] it was 54.7%; in assay [9], 27.8%.

Consider `COc1cccc(-c2ccc(/C=N/NC(=O)c3[nH]c4ccc(Br)cc4c3-c3ccccc3)o2)c1`, for which the growth in assay [1] is 1.18% (active); in assay [2], -16% (active); in assay [3], 12.3%; in assay [4], 37.3%; in assay [5], 34.2%; in [6] it was 32.6%. In addition, the growth is 8.31% (active) in assay [7], -1.37% (active) in assay [8] and -35% (active) in [9].

Take `COC[C@@H](CC(C)C)N=C1NC(=O)/C(=C/c2ccc3ncsc3c2)N1`: the growth in [1] was 4.92% (active); in assay [2] it was 13.7%; in assay [3], -21.7% (active); in [4], 40.4%; in assay [5], -0.203% (active); in assay [6] it was 8.22% (active). Further, the growth in assay [7] was -38.4% (active); in assay [8] it was 11.6%; in assay [9], 9.71% (active).

In the case of `Cc1cc(C)cc(Oc2cccc(-c3c(C)nnn3C3CCN(CCN(C)C)CC3)n2)c1`, the growth is -12.1% (active) in [1]; 35.9% in assay [2]; 58% in assay [3]; 38.9% in [4]; 9.31% (active) in assay [5]; 36.2% in assay [6]. Also, the growth is 38% in assay [7], 5.31% (active) in assay [8] and 32.4% in assay [9].

Consider `O=C1Nc2ccc(F)cc2/C1=C/c1cccc(OCc2ccccc2)c1`, for which the growth in [1] is -28.1% (active); in assay [2], 24.6%; in assay [3], 66%; in assay [4], 36.4%; in [5], 66.7%; in assay [6], 36.6%. The results for the growth in assay [7], in assay [8] and in assay [9] were 7.98% (active), 32.3% and -13.9% (active), respectively.

As for `O=C1NC(=NC23CC4CC(CC(C4)C2)C3)N/C1=C\c1ccc2ncoc2c1`, the growth in [1] is -4.5% (active); in [2], 13.4%; in assay [3], -14.4% (active); in [4], 13.4%; in assay [5], 26.8%; in [6], 3.59% (active). Also, the growth in [7] is 24.1%; in assay [8], -0.689% (active); in assay [9], 4.58% (active).

`CN1CCN(c2ccc(Nc3nc(NCCCNC(=O)c4ccccc4)c4sccc4n3)cc2)CC1`: the growth in assay [1] was 14.8%; in [2], 55.9%; in assay [3], 88.4%; in assay [4], 77.9%; in assay [5], 113%; in assay [6], 94.9%. Further, the growth in assay [7] is 78.5%; in assay [8], 78.8%; in assay [9] it was 82.3%.

Consider `O=C(c1ccc(-n2c(=O)[nH]c3ccccc3c2=O)cc1)N1CCOCC1`, for which the growth in [1] was 120%; in [2], 108%; in [3], 102%; in [4], 114%; in [5] it was 124%; in assay [6], 104%. Besides, the growth in assay [7] was 108%; in assay [8] it was 101%; in assay [9], 106%.

As for `Cc1ccc(NC(=O)NCn2c(=O)[nH]c3ccccc3c2=O)cc1`, the growth is 92.7% in assay [1]; 39.9% in [2]; 94.2% in assay [3]; 50.8% in [4]; 57.8% in assay [5]; 76.6% in assay [6]. The growth in assay [7] is 87.6%; in assay [8] it was 55.3%; in assay [9], 70.7%.

As to `CN1C(=O)/C(=C/c2ccc3ncsc3c2)NC1=NC12CC3CC(CC(O)(C3)C1)C2`, the growth in [1] is -7.67% (active); in assay [2], 16%; in assay [3], 7.24% (active); in [4], 32%; in assay [5], 18.6%; in assay [6] it was 8.51% (active). The growth in [7] is 0.338% (active); in assay [8] it was -10.5% (active); in [9], 10.8%.

For `CC(C)(C)Nc1nc2cc(Cl)c(Cl)cc2nc1S(C)(=O)=O`, the growth is 42.3% in assay [1]; 41.3% in assay [2]; 79.3% in [3]; -6.34% (active) in assay [4]; 72.8% in [5]; 45.2% in assay [6]. In addition, the growth in [7] is -80.3% (active); in assay [8], 56.8%; in assay [9], 7.99% (active).

As for `CN1CCN(c2ccc(Nc3nc(N4CCN(S(=O)(=O)c5ccc(Cl)cc5)CC4)c4sccc4n3)cc2)CC1`, the growth in [1] is -23.6% (active); in assay [2], -82.9% (active); in [3], -80.9% (active); in assay [4], -82.6% (active); in assay [5] it was 116%; in assay [6], 84.3%. Further, the growth in [7] was -34.9% (active); in assay [8] it was 83.9%; in assay [9], 16.1%.

As for `CC(C)C(=O)Nc1ccc(C(=O)NC(=S)Nc2ccc(C(=O)O)cc2)cc1`, the growth is 128% in assay [1]; 111% in [2]; 96.6% in assay [3]; 111% in assay [4]; 99.9% in assay [5]; 106% in assay [6]. For the same compound, the growth in [7] was 91.1%; in assay [8], 98.8%; in assay [9], 104%.

As for `O=C(Nc1nc2ccc([N+](=O)[O-])cc2s1)Nc1cc(Cl)ccc1I`, the growth in assay [1] was -40.9% (active); in assay [2], -13.6% (active); in [3], 15.1%; in [4], 0.91% (active); in assay [5], -9.56% (active); in [6], 13.8%. The growth in assay [7] was -21.2% (active); in [8], -21.5% (active); in assay [9], -34.5% (active).

Take `Cc1nn(-c2ccccc2)c2ncn(CC(=O)N/N=C/c3c[nH]c4ccccc34)c(=O)c12`: the growth in [1] is 73.2%; in [2] it was 89.1%; in assay [3], 103%; in assay [4], 83.2%; in assay [5], 106%; in assay [6], 106%. Further, the results for the growth in assay [7], in assay [8] and in [9] were 84.3%, 72.7% and 101%, respectively.

As for `CC(=O)c1ccc(NC(=O)NCn2c(=O)[nH]c3ccccc3c2=O)cc1`, the growth is 87.8% in [1]; 101% in assay [2]; 107% in assay [3]; 107% in assay [4]; 94.9% in [5]; 104% in assay [6]. Further, the growth in [7] is 131%; in assay [8], 97.3%; in assay [9], 107%.

Take `COc1ccccc1[C@H]1C(C(=O)c2ccc(Cl)cc2)C2(N[C@@H]1c1ccccc1)C(=O)Nc1ccc(Cl)cc12` (stereo not given in full): the growth is 6.41% (active) in [1]; 12.2% in assay [2]; -8.45% (active) in [3]; 24% in [4]; 28.8% in assay [5]; 22.1% in assay [6]. Also, the results for the growth in assay [7], in assay [8] and in [9] were 3.66% (active), -2.19% (active) and -65.5% (active), respectively.

As to `COc1ccc(CCN2C(=O)/C(=C/c3csc(C#N)n3)SC2=S)cc1`, the growth in assay [1] was -0.42% (active); in assay [2], -5.34% (active); in assay [3], 76.7%; in assay [4], 38.4%; in assay [5] it was 96.3%; in assay [6], 26.8%. The growth in assay [7] is -39% (active); in [8], 16.9%; in assay [9], 47%.

As to `Cc1ccc(-c2cc(-c3cc4ccccc4nc3Cl)[nH]c(=O)n2)cc1`, the growth in assay [1] is -30.1% (active); in assay [2], -49.3% (active); in assay [3], -8.44% (active); in assay [4], 48.1%; in assay [5], 51.6%; in assay [6], 28.6%. Besides, the growth in assay [7] is 8.33% (active); in assay [8], 1.21% (active); in assay [9], -38.8% (active).

The values above are taken from PubChem BioAssay (NCI).
